Laboratory results published in PubChem BioAssay (NCI).
The panel holds about 83,000 compounds, 20% with a hit somewhere; the sample as a whole holds those more often.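 Interpretation: 100, growth as untreated; towards 0, rising growth inhibition; 0, no net growth; 0 to -100, cell death. Compounds scoring below 10 were considered active.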 Activity calls are given as the source filed them.

Columns and labels:
Test in all cases: NCI-60 one-dose screen, 48 h (100 = growth as untreated, 0 = no growth, -100 = all killed)
Settings in all cases: 10 µM unless noted
[1] = tested on: HCT-15 colon
[2] = tested on: HT29 colon
[3] = tested on: SNB-75 CNS
[4] = tested on: SNB-19 CNS
[5] = tested on: U251 CNS
[6] = tested on: PC-3 prostate
[7] = tested on: SK-MEL-5 melanoma
[8] = tested on: UACC-62 melanoma
[9] = tested on: LOX IMVI melanoma
[10] = tested on: SK-MEL-28 melanoma
[11] = tested on: SK-MEL-2 melanoma
[12] = tested on: SN12C renal
[13] = tested on: UO-31 renal
[14] = tested on: TK-10 renal
[15] = tested on: ACHN renal
[16] = tested on: CAKI-1 renal
[17] = tested on: A498 renal
[18] = tested on: CCRF-CEM leukemia
[19] = tested on: MOLT-4 leukemia

Measured: growth

COc1ccc(C2=CC(c3ccc(Oc4ccnc5cc(Cl)ccc45)c(OC)c3)c3c(nc(OC)[nH]c3=O)N2)cc1 (centres undefined)
inactive: [1] 44.5% | [2] 50.5% | [3] 73.1% | [4] 75.1% | [5] 67.7% | [6] 54.9% | [7] 74.6% | [8] 51.9% | [9] 52.7% | [10] 91.1% | [11] 91.9% | [12] 63.7% | [13] 56.5% | [14] 98.5% | [15] 57.3% | [16] 82.9% | [17] 69.6% | [18] 26.8%
active: [19] 7.77%

O=C(O)c1cn(C2CC2)c2cc(N3CCN(S(=O)(=O)c4ccc(Cl)c(Cl)c4)CC3)c(F)cc2c1=O
active: [1] 6.24% | [2] 0.259% | [7] 2.06% | [9] 1.21% | [11] -9.56% | [15] 4.95% | [16] 3.06% | [19] 3.44%
inactive: [3] 13.2% | [4] 24.7% | [5] 12.4% | [6] 16.2% | [8] 29.6% | [10] 48.5% | [12] 10.4% | [13] 10% | [14] 33.2% | [17] 13.8% | [18] 16.9%

C=CCn1c(C)nc2ccc(Nc3nc(Nc4ccc(F)cc4)nc4ccccc34)cc21
inactive: [1] 34.5% | [2] 18.7% | [3] 54.6% | [4] 96.5% | [5] 59.6% | [6] 42.1% | [7] 33.3% | [8] 63.2% | [9] 45.3% | [10] 72% | [11] 58.1% | [12] 66.2% | [13] 37.4% | [14] 82.3% | [15] 67.6% | [16] 58.2% | [17] 59.9% | [18] 22.5%
active: [19] -5.55%

COc1ccc(/C=C/c2cc(N3CCOCC3)c3cc(F)c(F)cc3n2)cc1OC
inactive: [1] 30% | [2] 38.9% | [3] 48% | [4] 48.8% | [5] 23.5% | [6] 38.7% | [7] 26.2% | [8] 19.9% | [10] 51.4% | [11] 45% | [12] 44.4% | [13] 18.2% | [14] 31.9% | [15] 26.4% | [17] 54.8% | [18] 12.3%
active: [9] 1.22% | [16] 8.6% | [19] 9.14%

O=c1[nH]c(-c2cn(-c3ccc(Cl)cc3)nn2)nc2ccccc12
inactive: [1] 101% | [2] 72.3% | [4] 72.8% | [5] 74.5% | [6] 74.8% | [7] 79% | [8] 60.9% | [9] 90.8% | [10] 58.1% | [11] 77.2% | [12] 71.9% | [13] 46.1% | [14] 80.6% | [15] 42.5% | [16] 84.2% | [17] 24.7% | [18] 98.6% | [19] 93.7%
active: [3] -9.19%

O=C(c1ccncc1)N1N=C(c2ccc(Cl)cc2)CC1c1c[nH]c2ccccc12 (centres undefined)
inactive: [1] 93.6% | [2] 101% | [3] 82.4% | [4] 105% | [5] 93.4% | [6] 82.8% | [7] 93.3% | [8] 90.5% | [9] 86.9% | [10] 107% | [11] 83% | [12] 92.9% | [13] 45.2% | [14] 107% | [15] 94.8% | [16] 90.2% | [17] 80.5% | [18] 56.7% | [19] 75.1%

CC(=O)OCC1OC(OCC2OC(OC(C)=O)C(OC(C)=O)C(OC(C)=O)C2OC(C)=O)C(OC(C)=O)C(OC(C)=O)C1OC(C)=O (centres undefined)
inactive: [1] 96.7% | [2] 103% | [3] 92.8% | [4] 100% | [5] 92% | [6] 93.5% | [7] 94.2% | [8] 92.2% | [9] 95.7% | [10] 104% | [11] 107% | [12] 95.1% | [13] 95.4% | [14] 106% | [15] 94.7% | [16] 94.7% | [17] 87% | [18] 99.6% | [19] 104%

COC1=CC(c2ccc[nH]2)=N/C1=C\c1[nH]c(C)c(C(=O)CCCCC(=O)Oc2ccc3c(c2)CCC2C3CC[C@]3(C)[C@@H](O)CC[C@@H]23)c1C (some centres undefined)
active: [9] 1.7%
inactive: [1] 37.1% | [2] 38.7% | [3] 62.7% | [4] 75.6% | [5] 52.6% | [6] 42.9% | [7] 47.8% | [8] 57.9% | [10] 81.3% | [11] 70.5% | [12] 58.8% | [13] 42.7% | [14] 96.7% | [15] 62.9% | [16] 25.7% | [17] 38.5% | [18] 17.2% | [19] 22.8%

O=C(COc1ccccc1)N1N=C(c2ccc(Cl)cc2)CC1c1c[nH]c2ccccc12 (centres undefined)
active: [19] -8.31%
inactive: [1] 62.1% | [2] 90.4% | [3] 66.6% | [4] 93.3% | [5] 58% | [6] 63.2% | [7] 85.5% | [8] 70.9% | [9] 59.1% | [10] 104% | [11] 85.3% | [12] 62.7% | [13] 25.7% | [14] 93.6% | [15] 60.8% | [16] 46% | [17] 72.1% | [18] 11.3%

COc1cc(C2C=C(C)N=C3SC=C(C)N32)cc(OC)c1OC (centres undefined)
inactive: [3] 24.6% | [4] 33.5%
active: [1] -20.4% | [2] -37.2% | [5] -75.6% | [6] -17.6% | [7] -97.5% | [8] -61.3% | [9] -82.4% | [10] -75.5% | [11] -39.5% | [12] -8.33% | [13] -87.2% | [14] -22.5% | [15] -75% | [16] -49.9% | [17] -27.6% | [18] -17.9% | [19] -2.68%

c1ccc2nc(-c3ccc4ccccc4n3)ccc2c1
inactive: [1] 104% | [2] 105% | [3] 85.6% | [4] 105% | [5] 95.8% | [6] 84.5% | [7] 88.9% | [8] 97% | [9] 92.2% | [10] 106% | [11] 88% | [12] 95.9% | [13] 78.4% | [14] 116% | [15] 96.4% | [16] 83.2% | [17] 97.3% | [18] 90% | [19] 88.3%

COc1cc(/C=C2\CCCC3=C2NC(C)=NC3c2cc(OC)c(OC)c(OC)c2)cc(OC)c1OC (centres undefined)
active: [1] 4.23% | [2] 7.9% | [5] 9.77% | [8] 9.03% | [9] -41.2% | [18] -19.1% | [19] -22.9%
inactive: [3] 21.9% | [4] 61.2% | [6] 42.7% | [7] 19.1% | [10] 31.9% | [11] 26.6% | [12] 10.8% | [13] 51.1% | [14] 44.5% | [15] 12.5% | [16] 11.4% | [17] 16.3%

COc1cc(C2C=C(C)N=C3SC=CN32)cc(OC)c1OC (centres undefined)
inactive: [1] 106% | [2] 110% | [3] 94.7% | [4] 107% | [5] 103% | [6] 94.5% | [7] 106% | [8] 107% | [9] 97.8% | [10] 109% | [11] 115% | [12] 105% | [13] 90% | [14] 107% | [15] 115% | [16] 96.9% | [17] 106% | [18] 105% | [19] 102%

COc1ccc(-c2nnc(COc3ccc(NC(=O)Nc4ccc(Cl)c(C(F)(F)F)c4)cc3F)o2)cc1
inactive: [3] 15.6% | [4] 21.7% | [7] 12.3% | [8] 19.2% | [12] 21.2% | [14] 35%
active: [1] 8.08% | [2] 9.28% | [5] -26.6% | [6] -8.78% | [9] 1.05% | [10] 1.13% | [11] -7.3% | [13] 2.2% | [15] -23.2% | [16] 4.77% | [17] -1.59% | [18] 0.195% | [19] 2.69%

CCN(CC)CCCC(C)N=c1cc(Nc2cc(=NC(C)CCCN(CC)CC)c3cc(OC)ccc3o2)oc2ccc(OC)cc12 (centres undefined)
active: [1] -16.7% | [2] -42% | [3] -90.8% | [4] 2.11% | [5] -57.6% | [6] -26.4% | [7] -97.8% | [8] -72.5% | [9] -77.7% | [10] -94.6% | [11] -83.9% | [12] -9.47% | [13] -88.8% | [14] -50.2% | [15] -14.1% | [16] -39.7% | [17] -8.63% | [18] -41.7% | [19] -55.8%

O=S(=O)(c1ccccc1)n1ccc(-c2ccc3c(c2)CCO3)n1
inactive: [1] 92.8% | [2] 92.8% | [3] 76.2% | [4] 83.4% | [5] 73.6% | [6] 84.2% | [7] 70.2% | [8] 73.1% | [9] 85.2% | [10] 86.2% | [11] 86.5% | [12] 67.9% | [13] 51% | [14] 76.2% | [15] 78.4% | [16] 75.3% | [17] 71.2% | [18] 76.7% | [19] 85.6%
